This is a sample that favours compounds with a hit; in the whole collection about 5.3% have one here.
SUMO Mot1 rescue = inhibitors of SUMOylation pathway: yeast Mot1-301 growth rescue. S. cerevisiae Mot1-301 growth rescue, ATP luminescence, 38.5C; percent above DMSO median, 100 means doubled. growth rescue, % at 18.8 µM. 320,000 tested, 1% active. AID 2716;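 active = every valid replicate shows activation above 250% relative to neutral control wells; inactive = the rest, any valid replicate at or below 250%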;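 note: OY570 slx delta 5 strain wells were the positive control but not used for scaling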
HIF act = HIF pathway transcriptional activation; activation, % at 7.5 µM (by protocol); U2OS HRE-luciferase reporter, luminescence; normalized: DMSO 0%, desferrioxamine 100%; 300,000 tested, 0.32% active;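 active = mean activation of at least 10% of the iron chelator positive control signal, with at least half of replicates also reaching 10%; inconclusive = mean and replicate majority disagree about reaching 10%; inactive = mean and most replicates under 10%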
ALR inh = inhibitors of human sulfhydryl oxidase ALR; P55789; purified ALR, DTT oxidation, H2O2 HRP-luminol luminescence; inhibition, % (concentration not given with the values); 290,000 tested, 3.8% active; AID 485317;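 active = mean replicate inhibition above about 79%, with every replicate also reaching it, limit read from the data; inconclusive = only one of the two criteria met; inactive = mean below limit and not every replicate reaching it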
Target sequence (P55789 whole entry, looked up): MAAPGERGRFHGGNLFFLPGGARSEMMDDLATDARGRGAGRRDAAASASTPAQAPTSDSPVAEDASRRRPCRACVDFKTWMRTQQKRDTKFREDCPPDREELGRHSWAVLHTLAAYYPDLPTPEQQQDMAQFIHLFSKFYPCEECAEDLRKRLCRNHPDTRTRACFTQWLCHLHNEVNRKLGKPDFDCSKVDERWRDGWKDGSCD
M18AAP inhibitor = blocks P. falciparum M18 aspartyl aminopeptidase; recombinant PfM18AAP, H-Glu-NHMec fluorogenic cleavage; inhibition, % at 7.35 µM; 290,000 tested, 1.2% active;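 active = inhibition above the campaign mean inhibition over all tested compounds plus 3 SD, cut at about 28% in these data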;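 note: 0% = plate median of test compound wells and 100% = 2 mM ZnCl2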
Active calls of the source: *.

For C=CCn1c(=S)[nH]c2sccc2c1=O the results were SUMO Mot1 rescue -0.6, HIF act -0.2, ALR inh 97.6* and M18AAP inhibitor -5.7.
`CN(C)C(=S)Nc1cccc(-c2n[nH]c(=S)o2)c1` gave SUMO Mot1 rescue 15.1, HIF act 0.8, ALR inh 59.6 and M18AAP inhibitor 5.0.
Cc1oc(-c2ccc(Cl)cc2)nc1CS(=O)CC(=O)NCc1ccco1 (configuration not stated) was read as SUMO Mot1 rescue 57.5, HIF act 0.4, ALR inh 98.6* and M18AAP inhibitor -2.9.
CSc1ncc(-c2ccc(Cl)cc2)[nH]1 was read as SUMO Mot1 rescue 9.9, HIF act 4.4, ALR inh 97.9* and M18AAP inhibitor -2.1.
`COc1ccccc1NS(=O)(=O)c1cc([N+](=O)[O-])ccc1N/N=C/c1c[nH]c2ccccc12` gave SUMO Mot1 rescue 10.7, HIF act -0.6, ALR inh 98.8* and M18AAP inhibitor 4.6.
For COc1cc(/C=N/Nc2ccc(Cl)c(C(=O)O)c2)ccc1OC(=O)c1ccccc1F the results were SUMO Mot1 rescue 9.5, HIF act -1.0, ALR inh 98.9* and M18AAP inhibitor 8.0.
CCOc1ncccc1C(=O)OCC(=O)Nc1nnc(-c2ccccc2)o1 was read as SUMO Mot1 rescue 29.1, HIF act 0.2 and ALR inh 3.6.
`COc1cccc(Oc2cn[nH]c2-c2ccc(O)cc2O)c1` gave SUMO Mot1 rescue -16.2, HIF act -0.4, ALR inh 80.4* and M18AAP inhibitor 9.8.
`COc1cccc(CNS(=O)(=O)c2ccc3c(c2)CCN3C(=O)C2CC2)c1` gave HIF act -0.9, ALR inh -16.8 and M18AAP inhibitor 0.2.
For COc1ccc(S(=O)(=O)N2CCOC2CNC(=O)C(=O)NCc2ccc3c(c2)OCO3)cc1OC (configuration not stated) the results were SUMO Mot1 rescue 14.4, HIF act 219.4*, ALR inh -3.2 and M18AAP inhibitor -10.5.
For CCN(CC)S(=O)(=O)c1ccc(C(=O)NNC(=O)C2CCN(S(=O)(=O)c3ccc(Cl)cc3)CC2)cc1 the results were SUMO Mot1 rescue 1.0, HIF act 0.4, ALR inh -2.3 and M18AAP inhibitor 2.4.
`Cc1c(Cl)c(C(=O)NNC(=S)Nc2ccccc2)nn1C` gave SUMO Mot1 rescue -4.3, HIF act 0.3, ALR inh 91.5* and M18AAP inhibitor 24.8.
`O=C(c1ccc(=O)[nH]c1)N1CCN(S(=O)(=O)c2cc(C(F)(F)F)ccc2Cl)CC1` gave SUMO Mot1 rescue -9.2, HIF act -0.1 and M18AAP inhibitor -3.2.
`Cc1ccc(/C=C/C(=O)c2c(C)nc3ccccn23)cc1` gave SUMO Mot1 rescue 1.7, HIF act 1.1, ALR inh 97.7* and M18AAP inhibitor 3.5.
`O=C(Cn1cnc2ccccc21)N/N=C/c1cccnc1` gave SUMO Mot1 rescue -6.1, HIF act 0.4, ALR inh -25.1 and M18AAP inhibitor -0.9.
O=C(N/N=C/c1ccc(Cl)cc1Cl)c1ccncc1 was read as SUMO Mot1 rescue 6.5, HIF act -1.9, ALR inh 1.5 and M18AAP inhibitor -14.8.
Screening COC(=O)c1ccc(-n2cc(-c3ccc(OC)cc3)[nH]c2=S)cc1 returned SUMO Mot1 rescue 0.0, ALR inh 88.3* and M18AAP inhibitor 28.5*.
Cc1oc2c(O)c(O)ccc2c(=O)c1-c1ccccc1 was read as SUMO Mot1 rescue -6.8, HIF act 0.2 and ALR inh 98.8*.
Screening N#C/C(=C\c1ccc(N2CCOCC2)o1)C(=O)NC1CCCCC1 returned SUMO Mot1 rescue 28.6, HIF act 1.2, ALR inh 79.2* and M18AAP inhibitor 6.7.
For Nc1ccc(NC(=O)c2cccs2)cc1 the results were SUMO Mot1 rescue -9.9, HIF act -0.8, ALR inh 98.4* and M18AAP inhibitor -8.4.
For CC(=O)NCC1CCN(C(=O)C2CCC(=O)N(CCc3cccc(F)c3)C2)CC1 (configuration not stated) the results were SUMO Mot1 rescue 234.1, HIF act -0.1, ALR inh -1.0 and M18AAP inhibitor 2.1.
Screening CCn1c(NCc2cc(OC)c(OC)c(OC)c2)nc2ccccc21 returned SUMO Mot1 rescue -0.9, HIF act -0.2, ALR inh 96.7* and M18AAP inhibitor -1.0.
For O=C(O)CCc1ccc(-c2cccs2)n1NC(=O)c1ccc(O)cc1 the results were SUMO Mot1 rescue -30.7, HIF act 0.0, ALR inh 21.5 and M18AAP inhibitor 10.7.
